Source: PubChem BioAssay (Tox21)
Results filed as inconclusive are left out. The source made the active and inactive calls. Unless noted, the call rests on the fitted dose curve; in most records, active means well fitted curve in the direction sought with a large enough effect in the repeat runs; inconclusive means weak or mixed curves; inactive means no such curve, though single readings can be large; an effect the other way counts as inactive or inconclusive.

Assays:
[1] = qHTS assay to identify small molecule agonists of the peroxisome proliferator-activated receptor delta (PPARd) signaling pathway - cell viability counter screen (AID 743211); further: nearly all actives have a fitted effect of over 55% in size
In short: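 PPARd-bla HEK293H cells (UAS-beta-lactamase reporter) were treated with compounds for 17 h at 37 C. Viability was then read in the same wells by CellTiter-Glo luminescence after 30 min at room temperature.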

[2] = target: Peroxisome proliferator-activated receptor delta (Homo sapiens) (UniProt Q03181); assay: qHTS assay to identify small molecule agonists of the peroxisome proliferator-activated receptor delta (PPARd) signaling pathway (AID 743212; calls by dose curve)
Sequence of Peroxisome proliferator-activated receptor delta (Homo sapiens) (Q03181 whole entry, looked up): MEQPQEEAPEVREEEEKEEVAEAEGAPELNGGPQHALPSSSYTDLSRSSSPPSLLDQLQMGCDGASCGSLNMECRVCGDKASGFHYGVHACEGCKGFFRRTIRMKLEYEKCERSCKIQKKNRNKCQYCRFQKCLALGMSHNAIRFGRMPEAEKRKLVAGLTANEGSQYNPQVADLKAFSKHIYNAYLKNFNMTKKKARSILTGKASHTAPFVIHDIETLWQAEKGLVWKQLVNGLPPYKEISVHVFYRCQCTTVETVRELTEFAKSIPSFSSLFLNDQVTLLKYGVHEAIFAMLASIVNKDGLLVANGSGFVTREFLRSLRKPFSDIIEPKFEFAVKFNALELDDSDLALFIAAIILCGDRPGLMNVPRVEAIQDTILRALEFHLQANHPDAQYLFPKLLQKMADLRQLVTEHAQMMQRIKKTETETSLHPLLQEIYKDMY
In short: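 HEK293H UAS-bla reporter cells, human PPARd system; compounds delivered in DMSO after 5 h plating, then at 37 C. Beta-lactamase FRET read, 2 h RT substrate step.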

[3] = qHTS assay to identify small molecule antagonists of the peroxisome proliferator-activated receptor delta (PPARd) signaling pathway - cell viability counter screen (AID 743213); further: nearly all actives have a fitted effect of over 50% in size
In short: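 Viability counter-screen, qHTS format: PPARd-bla HEK293H, L165041 300 nM final, 17 h compound exposure at 37 C, CellTiter-Glo luminescence after 30 min RT.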

[4] = qHTS assay to identify small molecule agonists of the farnesoid-X-receptor (FXR) signaling pathway - cell viability counter screen (AID 743218); further: nearly all actives have a fitted effect of over 45% in size
In short: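 HEK 293T FXR-bla cells; 5 h pre-incubation, 16 h compound exposure at 37 C; LiveBLAzer substrate 2 h RT, then CellTiter-Glo 30 min RT, luminescence.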

[5] = qHTS assay to identify small molecule antagonists of the farnesoid-X-receptor (FXR) signaling pathway - cell viability counter screen (AID 743221; active means well fitted cell-killing curve with a large enough effect in the repeat runs, not every such curve was filed as active; further: nearly all actives have a fitted effect of over 50% in size)
In short: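 FXR-UAS-bla HEK 293T cells were treated with test compounds plus chenodeoxycholic acid (50 uM final) for 16 h at 37 C. Cell viability in the same wells was then read as CellTiter-Glo luminescence after 30 min at room temperature.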

[6] = target: Vitamin D3 receptor (Homo sapiens) (UniProt P11473); assay: qHTS assay to identify small molecule agonists of the vitamin D receptor (VDR) signaling pathway (AID 743222; calls by dose curve)
Sequence of Vitamin D3 receptor (Homo sapiens) (P11473 whole entry, looked up): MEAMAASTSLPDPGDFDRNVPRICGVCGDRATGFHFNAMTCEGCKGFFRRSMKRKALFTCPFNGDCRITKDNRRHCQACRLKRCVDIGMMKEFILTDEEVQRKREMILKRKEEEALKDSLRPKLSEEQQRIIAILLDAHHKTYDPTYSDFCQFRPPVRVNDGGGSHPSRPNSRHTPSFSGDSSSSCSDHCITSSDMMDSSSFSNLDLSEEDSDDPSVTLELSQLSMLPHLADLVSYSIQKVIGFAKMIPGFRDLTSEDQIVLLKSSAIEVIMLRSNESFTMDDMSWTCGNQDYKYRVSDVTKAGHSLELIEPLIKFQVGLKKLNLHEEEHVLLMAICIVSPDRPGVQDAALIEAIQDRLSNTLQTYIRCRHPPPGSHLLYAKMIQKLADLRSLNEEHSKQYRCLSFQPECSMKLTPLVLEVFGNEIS
In short: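 VDR-bla cells, 2,000/well; 4 h preincubation 37C; cpd (DMSO) 16 h; LiveBLAzer B/G substrate 2 h RT; fluorescence intensity read.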

[7] = target: Vitamin D3 receptor (Homo sapiens) (UniProt P11473); assay: qHTS assay to identify small molecule antagonists of the vitamin D receptor (VDR) signaling pathway (AID 743223; active means well fitted inhibition curve with a large enough effect in the signal ratio in the repeat runs, not every such curve was filed as active; the % refers to the signal ratio)
In short: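 VDR-bla cells were plated, incubated 4 h at 37C, then given compound and 1alpha,25-dihydroxyvitamin D3 (3 nM final). After 16 h at 37C, LiveBLAzer B/G FRET substrate was added for 2 h at room temperature and fluorescence read.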

[8] = qHTS assay to identify small molecule agonists of the NFkB signaling pathway - cell viability counter screen (AID 1159515; calls by dose curve; further: series mostly up to about 61 µM; nearly all actives have a fitted effect of over 55% in size)
In short: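 Luminescence from CellTiter-Glo (30 min, room temperature) gives viability, measured in the same wells as the beta-lactamase reporter read. Cells were NFkB-bla ME-180, 2,000 per well, treated 5 hr with compounds.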

[9] = qHTS assay to identify small molecule agonists of the endoplasmic reticulum stress response signaling pathway (AID 1159516; active means well fitted activation curve with a large enough effect in the signal ratio in the repeat runs, not every such curve was filed as active; the % refers to the signal ratio)
In short: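 Read-out is beta-lactamase cleavage of a FRET substrate (405 nm excitation; 460 and 530 nm emissions) in ESRE-bla HeLa cells after a 5 hr compound exposure at 37 C. Substrate incubation ran 2 hr at room temperature.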

[10] = qHTS assay to identify small molecule agonists of the endoplasmic reticulum stress response signaling pathway - cell viability counter screen (AID 1159517; calls by dose curve;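 further: HeLa cells carrying an ER stress response element beta-lactamase reporter; series mostly up to about 61 µM; nearly all actives have a fitted effect of over 50% in size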)
In short: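 Cells, HeLa ESRE-bla; density, 1,500/well; dosing, 5 hr at 37 C, 5% CO2; readout, CellTiter-Glo luminescence after 30 min RT.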

[11] = qHTS assay to identify small molecule antagonists of the retinoid-related orphan receptor gamma (ROR-gamma) signaling pathway - cell viability counter screen (AID 1159520); further: nearly all actives have a fitted effect of over 50% in size
In short: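 Cytotoxicity was read from cellular ATP (CellTiter-Glo luminescence) after 16 hr at 37 C with 1 uM doxycycline induction. The inducer was added 2 hr after compound transfer to Tet-on ROR gamma CHO cells.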

[12] = target: Nuclear receptor ROR-gamma (Homo sapiens) (UniProt P51449); assay: qHTS assay to identify small molecule antagonists of the retinoid-related orphan receptor gamma (ROR-gamma) signaling pathway (AID 1159521)
In short: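 Tet-on RORγ CHO cells carrying a ROR response element–luciferase reporter were pretreated with compounds for 2 h, then induced with 1 uM (final) doxycycline hyclate for 16 h at 37 C. Antagonism was read as decreased ONE-Glo luminescence.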

[13] = qHTS assay to identify small molecule agonists of the AP-1 signaling pathway (AID 1159526; calls by dose curve)
[14] = qHTS assay to identify small molecule agonists of the vitamin D receptor (VDR) signaling pathway - cell viability counter screen (AID 743224)
In short: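 Luminescence from CellTiter-Glo, read after 30 min at room temperature, reports viability of VDR-bla cells treated with compounds for 16 h at 37C in the wells used for the beta-lactamase FRET read.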

[15] = qHTS assay to identify small molecule agonists of the AP-1 signaling pathway - cell viability counter screen (AID 1159525; calls by dose curve; further: nearly all actives have a fitted effect of over 55% in size)
In short: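 Luminescent ATP readout (Cell Titer Glo, 30 min RT), normalised to DMSO and tetra n-octyl ammonium bromide controls. Cells were ME-180 AP-1-bla in 0.5% dialyzed FBS Opti-MEM, with a 5 h, 37 °C compound exposure.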

[16] = target: Bile acid receptor (Homo sapiens) (UniProt Q96RI1); assay: qHTS assay to identify small molecule antagonists of the farnesoid-X-receptor (FXR) signaling pathway (AID 743217; active means well fitted inhibition curve with a large enough effect in the signal ratio in the repeat runs, not every such curve was filed as active; the % refers to the signal ratio)
Sequence of Bile acid receptor (Homo sapiens) (Q96RI1 whole entry, looked up): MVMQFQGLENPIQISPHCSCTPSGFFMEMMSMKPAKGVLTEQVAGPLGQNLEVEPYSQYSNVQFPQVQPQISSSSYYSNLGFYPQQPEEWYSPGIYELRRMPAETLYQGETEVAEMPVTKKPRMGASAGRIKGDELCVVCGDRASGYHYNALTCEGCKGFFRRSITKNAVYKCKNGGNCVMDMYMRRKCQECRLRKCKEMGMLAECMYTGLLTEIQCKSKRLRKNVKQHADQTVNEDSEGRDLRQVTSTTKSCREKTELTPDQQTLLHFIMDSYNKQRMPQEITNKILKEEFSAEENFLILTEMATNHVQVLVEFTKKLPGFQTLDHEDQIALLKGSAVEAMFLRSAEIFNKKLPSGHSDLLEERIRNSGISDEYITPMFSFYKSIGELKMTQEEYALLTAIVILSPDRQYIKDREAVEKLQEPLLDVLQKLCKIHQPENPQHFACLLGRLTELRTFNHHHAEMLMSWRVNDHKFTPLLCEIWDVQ
In short: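 HEK 293T FXR-UAS-bla, 5000 cells/well; compound + CDCA 50 uM final; 16 h, 37 °C; B/G FRET substrate 2 h RT; fluorescence.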

[17] = target: Bile acid receptor (Homo sapiens) (UniProt Q96RI1); assay: qHTS assay to identify small molecule agonists of the farnesoid-X-receptor (FXR) signaling pathway (AID 743220; active means well fitted activation curve with a large enough effect in the signal ratio in the repeat runs, not every such curve was filed as active; the % refers to the signal ratio)
In short: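 Beta-lactamase reporter under UAS control in GeneBLAzer FXR HEK 293T cells (5000/well) measured with LiveBLAzer FRET substrate after 2 h at room temperature. Compound exposure lasted 16 h at 37C.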

[18] = qHTS assay to identify small molecule antagonists of the vitamin D receptor (VDR) signaling pathway - cell viability counter screen (AID 743225); further: nearly all actives have a fitted effect of over 50% in size
In short: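 VDR-bla HEK 293T cells, 4 h pre-incubation at 37C, then compound plus 1-alpha,25-dihydroxyvitamin D3 (3 nM final) for 16 h. After the beta-lactamase FRET read, CellTiter-Glo was added to the same wells; luminescence after 30 min at room temperature.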

[19] = target: Peroxisome proliferator-activated receptor delta (Homo sapiens) (UniProt Q03181); assay: qHTS assay to identify small molecule antagonists of the peroxisome proliferator-activated receptor delta (PPARd) signaling pathway (AID 743215; active means well fitted inhibition curve with a large enough effect in the signal ratio in the repeat runs, not every such curve was filed as active; the % refers to the signal ratio;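 further: cells stimulated with agonist L165041 at 300 nM final during compound exposure; series mostly up to about 62 µM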)
In short: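 Read-out is beta-lactamase FRET fluorescence, measured 2 h after substrate addition at room temperature. Beforehand, UAS-bla HEK293H cells carrying the PPARd reporter were exposed to compounds with L165041 at 300 nM final for 17 h at 37 C.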

Measured: Potency

CC(=O)OCCc1ccccc1
not listed: [14] | [15] | [16] | [17] | [18] | [19]
inactive: all other assays above

CCCCCCCCCC=O
not listed: [2] | [5] | [11] | [16] | [17] | [18] | [19]
inactive: all other assays above

Cc1ccccn1
not listed: [2] | [15] | [19]
inactive: all other assays above

O=C(Cl)c1c(Cl)cccc1Cl
not listed: [15] | [16] | [17] | [19]
inactive: all other assays above

O=C(O)/C=C/c1cnc[nH]1
not listed: [2] | [5] | [15] | [16] | [17] | [19]
inactive: all other assays above

O=C(CC(=O)c1ccccc1)c1ccccc1
not listed: [13] | [14] | [15] | [18]
inactive: all other assays above

Nc1ccc(C(=O)Nc2ccccc2N)cc1
not listed: [3] | [4] | [6] | [12] | [15] | [16] | [17] | [19]
inactive: all other assays above

CCCCCCCCCCCCCCC1CO1 (centres undefined)
not listed: [5] | [11] | [16] | [17]
inactive: all other assays above

CCOC(=O)C1=C(C)NC(C)=C(C(=O)OC)C1c1cccc([N+](=O)[O-])c1 (centres undefined)
not listed: [5] | [15] | [16] | [17] | [18]
inactive: all other assays above
